About 2,000 (36%) of roughly 5,500 compounds were called active. About 18% were inconclusive and are not listed. No stated cut-off is given here; in the data, active means normalized growth mostly below about 0.91 (no sharp cut-off); inconclusive means no clear call, values can overlap the other calls; inactive means mostly above about 0.92. The list shows a part of the results.
Experiment: chemical genetic growth profiling, strain panel (AID 1159580);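 further: tested at 20 µM; growth read once vehicle control cultures reached saturation at 30 °C; 1 = growth at the plate median or of vehicle wells; lower values mean less growth of the strain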
Conditions: growth OD

Measured: normalized growth

N#CC1COc2ccccc2O1 (centres undefined)
inactive: S. cerevisiae deletion strains, locus YAL013W, strain DEP1, active compounds read low 1.01 | S. cerevisiae deletion strains, locus YBR229C, strain ROT2, active compounds read low 0.993 | S. cerevisiae deletion strains, locus YDL101C, strain DUN1, active compounds read low 1.01 | S. cerevisiae deletion strains, locus YDR150W, strain NUM1, active compounds read low 1.03 | S. cerevisiae deletion strains, locus YEL061C, strain CIN8, active compounds read low 1.01 | S. cerevisiae deletion strains, locus YGR078C, strain PAC10, active compounds read low 0.999 | S. cerevisiae deletion strains, locus YGR229C, strain SMI1, active compounds read low 0.999 | S. cerevisiae deletion strains, locus YHR030C, strain SLT2, active compounds read low 1.03 | S. cerevisiae deletion strains, locus YHR087W, strain rtc3, active compounds read low 0.989 | S. cerevisiae deletion strains, locus YJR043C, strain POL32, active compounds read low 1.03 | S. cerevisiae deletion strains, locus YJR075W, strain HOC1, active compounds read low 0.973 | S. cerevisiae deletion strains, locus YKL190W, strain CNB1, active compounds read low 1.02 | S. cerevisiae deletion strains, locus YLR039C, strain RIC1, active compounds read low 1 | S. cerevisiae deletion strains, locus YLR058C, strain SHM2 (second series), active compounds read low 0.994 | S. cerevisiae deletion strains, locus YLR085C, strain ARP6, active compounds read low 1.01 | S. cerevisiae deletion strains, locus YLR262C, strain YPT6, active compounds read low 0.997 | S. cerevisiae deletion strains, locus YML094W, strain GIM5, active compounds read low 1.01 | S. cerevisiae deletion strains, locus YMR219W, strain ESC1, active compounds read low 0.999 | S. cerevisiae deletion strains, locus YMR263W, strain SAP30, active compounds read low 1.03 | S. cerevisiae deletion strains, locus YMR307W, strain GAS1, active compounds read low 1.1 | S. cerevisiae deletion strains, locus YNL153C, strain GIM3, active compounds read low 0.996 | S. cerevisiae deletion strains, locus YNL298W, strain CLA4 (second series), active compounds read low 1.04 | S. cerevisiae deletion strains, locus YNL322C, strain KRE1, active compounds read low 0.984 | S. cerevisiae deletion strains, locus YNR030W, strain Alg12, active compounds read low 1.01 | S. cerevisiae deletion strains, locus YPL055C, strain LGE1, active compounds read low 1.13 | S. cerevisiae deletion strains, locus YPL241C, strain CIN2, active compounds read low 0.998 | S. cerevisiae deletion strains, locus YPR135W, strain CTF4, active compounds read low 1.04 | S. cerevisiae strains, strain wild type, active compounds read low 1.01

S=c1ccss1
inactive: S. cerevisiae deletion strains, locus YAL030W, strain snc1, active compounds read low 0.997 | S. cerevisiae deletion strains, locus YBL061C, strain skt5, active compounds read low 0.989 | S. cerevisiae deletion strains, locus YBR009C, strain hhf1, active compounds read low 0.915 | S. cerevisiae deletion strains, locus YBR023C, strain chs3, active compounds read low 0.972 | S. cerevisiae deletion strains, locus YBR171W, strain sec66, active compounds read low 0.994 | S. cerevisiae deletion strains, locus YBR279W, strain paf1, active compounds read low 0.948 | S. cerevisiae deletion strains, locus YCL011C, strain gbp2, active compounds read low 0.916 | S. cerevisiae deletion strains, locus YCL016C, strain dcc1, active compounds read low 0.977 | S. cerevisiae deletion strains, locus YCL069W, strain vba3, active compounds read low 1 | S. cerevisiae deletion strains, locus YCR088W, strain abp1, active compounds read low 1 | S. cerevisiae deletion strains, locus YDL005C, strain med2, active compounds read low 0.987 | S. cerevisiae deletion strains, locus YDL040C, strain nat1, active compounds read low 0.985 | S. cerevisiae deletion strains, locus YDR001C, strain nth1, active compounds read low 1 | S. cerevisiae deletion strains, locus YDR159W, strain sac3, active compounds read low 1.06 | S. cerevisiae deletion strains, locus YDR195W, strain ref2 1.1 | S. cerevisiae deletion strains, locus YDR297W, strain sur2, active compounds read low 0.993 | S. cerevisiae deletion strains, locus YDR334W, strain swr1, active compounds read low 0.931 | S. cerevisiae deletion strains, locus YDR335W, strain msn5, active compounds read low 0.992 | S. cerevisiae deletion strains, locus YDR392W, strain spt3, active compounds read low 1.02 | S. cerevisiae deletion strains, locus YEL003W, strain gim4, active compounds read low 1.01 | S. cerevisiae deletion strains, locus YEL037C, strain rad23, active compounds read low 0.984 | S. cerevisiae deletion strains, locus YEL061C, strain CIN8 (second series), active compounds read low 1.01 | S. cerevisiae deletion strains, locus YER015W, strain faa2, active compounds read low 0.984 | S. cerevisiae deletion strains, locus YER016W, strain bim1, active compounds read low 0.984 | S. cerevisiae deletion strains, locus YER111C, strain swi4, active compounds read low 1.01 | S. cerevisiae deletion strains, locus YER155C, strain BEM2 (second series), active compounds read low 0.979 | S. cerevisiae deletion strains, locus YGL167C, strain pmr1, active compounds read low 1 | S. cerevisiae deletion strains, locus YGL173C, strain kem1, active compounds read low 0.926 | S. cerevisiae deletion strains, locus YGL227W, strain vid30, active compounds read low 1.01 | S. cerevisiae deletion strains, locus YGL240W, strain doc1, active compounds read low 0.96 | S. cerevisiae deletion strains, locus YHR027C, strain rpn1, active compounds read low 0.943 | S. cerevisiae deletion strains, locus YHR142W, strain chs7, active compounds read low 0.94 | S. cerevisiae deletion strains, locus YJL092W, strain hpr5, active compounds read low 0.991 | S. cerevisiae deletion strains, locus YJL095W, strain BCK1 (second series), active compounds read low 0.99 | S. cerevisiae deletion strains, locus YJL115W, strain asf1, active compounds read low 0.994 | S. cerevisiae deletion strains, locus YJL129C, strain trk1, active compounds read low 0.927 | S. cerevisiae deletion strains, locus YJL154C, strain vps35, active compounds read low 0.997 | S. cerevisiae deletion strains, locus YJL164C, strain tpk1, active compounds read low 0.956 | S. cerevisiae deletion strains, locus YJL166W, strain qcr8, active compounds read low 0.914 | S. cerevisiae deletion strains, locus YJL187C, strain SWE1, active compounds read low 0.965 | S. cerevisiae deletion strains, locus YKL160W, strain elf1, active compounds read low 0.947 | S. cerevisiae deletion strains, locus YKR026C, strain gcn3, active compounds read low 0.993 | S. cerevisiae deletion strains, locus YKR091W, strain srl3, active compounds read low 0.992 | S. cerevisiae deletion strains, locus YLL001W, strain dnm1, active compounds read low 0.939 | S. cerevisiae deletion strains, locus YLL026W, active compounds read low 0.967 | S. cerevisiae deletion strains, locus YLL041C, strain sdh2, active compounds read low 1 | S. cerevisiae deletion strains, locus YLR027C, strain aat2, active compounds read low 0.943 | S. cerevisiae deletion strains, locus YLR221C, strain rsa3, active compounds read low 0.924 | S. cerevisiae deletion strains, locus YLR258W, strain gsy2, active compounds read low 0.965 | S. cerevisiae deletion strains, locus YLR262C, strain YPT6 (second series), active compounds read low 0.866 | S. cerevisiae deletion strains, locus YLR320W, strain mms22, active compounds read low 0.939 | S. cerevisiae deletion strains, locus YLR342W, strain FKS1, active compounds read low 0.973 | S. cerevisiae deletion strains, locus YLR370C, strain arc18, active compounds read low 0.929 | S. cerevisiae deletion strains, locus YLR384C, strain iki3, active compounds read low 0.996 | S. cerevisiae deletion strains, locus YML120C, strain ndi1, active compounds read low 1.02 | S. cerevisiae deletion strains, locus YMR058W, strain fet3, active compounds read low 0.962 | S. cerevisiae deletion strains, locus YMR125W, strain sto1, active compounds read low 1.04 | S. cerevisiae deletion strains, locus YMR129W, active compounds read low 0.984 | S. cerevisiae deletion strains, locus YMR205C, strain PFK2, active compounds read low 0.935 | S. cerevisiae deletion strains, locus YMR231W, strain pep5, active compounds read low 0.995 | S. cerevisiae deletion strains, locus YNL071W, strain lat1, active compounds read low 0.922 | S. cerevisiae deletion strains, locus YNL209W, strain ssb2, active compounds read low 0.981 | S. cerevisiae deletion strains, locus YNL248C, strain rpa49, active compounds read low 1.01 | S. cerevisiae deletion strains, locus YNL322C, strain KRE1 (second series), active compounds read low 0.99 | S. cerevisiae deletion strains, locus YNR049C, strain mso1, active compounds read low 1 | S. cerevisiae deletion strains, locus YOR001W, strain rrp6, active compounds read low 0.98 | S. cerevisiae deletion strains, locus YOR080W, strain dia2, active compounds read low 1 | S. cerevisiae deletion strains, locus YOR265W, strain rbl2, active compounds read low 0.992 | S. cerevisiae deletion strains, locus YOR290C, strain snf2, active compounds read low 0.866 | S. cerevisiae deletion strains, locus YPL106C, strain sse1, active compounds read low 0.958 | S. cerevisiae deletion strains, locus YPL240C, strain hsp82, active compounds read low 0.986
active: S. cerevisiae deletion strains, locus YAL021C, strain ccr4, active compounds read low 0.679 | S. cerevisiae deletion strains, locus YAL026C, strain drs2, active compounds read low 0.779 | S. cerevisiae deletion strains, locus YBR231C, strain swc5, active compounds read low 0.895 | S. cerevisiae deletion strains, locus YDR069C, strain doa4, active compounds read low 0.835 | S. cerevisiae deletion strains, locus YDR137W, strain rgp1, active compounds read low 0.805 | S. cerevisiae deletion strains, locus YFR010W, strain ubp6, active compounds read low 0.839 | S. cerevisiae deletion strains, locus YGL253W, strain hxk2, active compounds read low 0.818 | S. cerevisiae deletion strains, locus YHR013C, strain ard1, active compounds read low 0.77 | S. cerevisiae deletion strains, locus YLR357W, strain rsc2, active compounds read low 0.807 | S. cerevisiae deletion strains, locus YOR070C, strain gyp1, active compounds read low 0.911 | S. cerevisiae deletion strains, locus YOR083W, strain WHI5, active compounds read low 0.857 | S. cerevisiae deletion strains, locus YOR106W, strain vam3, active compounds read low 0.646 | S. cerevisiae deletion strains, locus YOR270C, strain vph1, active compounds read low 0.423 | S. cerevisiae deletion strains, locus YPL051W, strain arl3, active compounds read low 0.904 | S. cerevisiae deletion strains, locus YPL078C, strain atp4, active compounds read low 0.872

From PubChem BioAssay AID1159580 (chemical genetic matrix, 2015)
